GLP1R inv ag: qHTS of GLP-1 Receptor Inverse Agonists (Inhibition Mode). HEK293 GLP-1R CRE-luciferase, luminescence, 24 h; GLP-1R form is constitutively active. Potency, µM (titrated, usually from 38.3 µM), usual class: inhibitors. 410,000 compounds, 1.6% hits; also: nearly all actives have a fitted effect of over 55% in size
Target sequence (P43220 whole entry, looked up): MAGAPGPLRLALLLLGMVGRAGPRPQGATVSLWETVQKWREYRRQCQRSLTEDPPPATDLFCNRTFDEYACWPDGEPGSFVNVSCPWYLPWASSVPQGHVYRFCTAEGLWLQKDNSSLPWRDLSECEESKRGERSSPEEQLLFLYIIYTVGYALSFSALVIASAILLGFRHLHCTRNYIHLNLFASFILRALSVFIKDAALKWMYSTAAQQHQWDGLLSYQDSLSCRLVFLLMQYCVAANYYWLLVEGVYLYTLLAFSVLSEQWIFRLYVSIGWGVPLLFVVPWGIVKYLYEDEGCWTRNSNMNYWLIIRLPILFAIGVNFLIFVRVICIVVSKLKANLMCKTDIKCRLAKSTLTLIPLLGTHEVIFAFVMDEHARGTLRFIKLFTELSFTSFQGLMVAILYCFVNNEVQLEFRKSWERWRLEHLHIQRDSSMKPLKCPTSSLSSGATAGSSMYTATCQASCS
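Seeding at 200 cells/uL, 12 h culture, 24 hr compound treatment, then luciferase reagent and a luminescence read; cells are HEK293 stably expressing a constitutively active GLP-1R plus cAMP-responsive luciferase.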
HEK293 tox: qHTS of GLP-1 Receptor Inverse Agonists: Cytotox Screen; HEK293 cAMP-luciferase reporter cells, luminescence, 24 h; AID 624418, 2012; 410,000 compounds, 0.13% hits; Potency, µM (highest dose often 38.3 µM), usual class: inhibitors;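 also: loss of luciferase light is scored as toxicity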
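Luminescence readout: signal drop marks cytotoxicity. Plated cells grew 12 h at 37 °C, 5% CO2, received 23 nL compound for 24 h, then got luciferase reagent, read after 12 min at RT.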
ClpP mod: qHTS Assay for Activators of ClpP; purified B. subtilis ClpP, FRET peptide cleavage, 20 min; ATP-dependent Clp protease proteolytic subunit (Bacillus subtilis (strain 168)), P80244; Potency, µM (doses to about 57.5 µM); 340,000 compounds, 1.9% hits; active = well fitted falling curve with a large enough effect; inconclusive = small, poorly fitted or top-dose-only effect; inactive = no such curve, though single readings can be large or run the other way; also: the source files actives as falling curves though it sought activators and does not explain the sign; nearly all actives have a fitted effect of over 65% in size
Target sequence (P80244 whole entry, looked up): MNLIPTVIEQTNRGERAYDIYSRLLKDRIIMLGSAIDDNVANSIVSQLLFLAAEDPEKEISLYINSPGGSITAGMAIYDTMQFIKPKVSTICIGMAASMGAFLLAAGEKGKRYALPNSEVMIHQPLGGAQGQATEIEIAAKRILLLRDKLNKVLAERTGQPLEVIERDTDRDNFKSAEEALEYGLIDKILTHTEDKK
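Buffer: 100 mM Tris/HCl pH8, 100 mM KCl, 0.05% low protease BSA, 2.5% glycerol, 0.01% Tween-20. ClpP 10 microg/mL final; 20 min RT; delta FRET normalized to ADEP and DMSO controls.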
GLP1R ag: qHTS of GLP-1 Receptor Agonists | AID 624172, 2012 | 380,000 compounds, 0.007% hits | HEK293 GLP-1R CRE-luciferase, luminescence, 4-6 h; cells express a hypersensitive GLP-1R form | Glucagon-like peptide 1 receptor (Homo sapiens), P43220 | Potency, µM (top dose mostly 45.6 µM), hits mostly activators
D3 ag: qHTS of D3 Dopamine Receptor Agonist: qHTS; D(3) dopamine receptor (Homo sapiens), P35462; D3R DiscoveRx beta-arrestin cells, luminescence, 90 min; max activation, %; 410,000 compounds, 0.58% hits; AID 652048, 2013; in the data active = max activation above about 30%
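Agonist mode: compounds and dopamine controls were applied to plated cells for 90 min at 37 degrees C after an overnight attachment at 1500 cells/well. Luminescent read-out followed 30 - 60 minutes at room temperature with DiscoveRx detection reagent.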
DRD3 antagonist: qHTS of D3 Dopamine Receptor Antagonist: qHTS; D(3) dopamine receptor (Homo sapiens), P35462; D3R cells, DiscoveRx beta-arrestin luminescence, antagonist mode; active compounds read low; max response, negative = inhibition, %; 360,000 compounds, 2.5% hits; AID 652054, 2013; in the data active = max response below about -50%; inconclusive = no clear call, values can overlap the other calls
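Cells expressing the human receptor were seeded at 1500 cells/well, incubated overnight at 37 degrees C in 5% CO2, then exposed to library compounds with dopamine controls for 90 minutes at 37 degrees C before luminescent detection.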
Each line names hits and unclear results; the compound was inactive in the other large screens. Shown are actives, neighbours in structure and some others; about 5.7% of the full set was active somewhere. Unless noted, calls follow the shape of the dose curve; as a rule, active = well fitted curve in the direction sought with a large enough effect; inconclusive = small, poorly fitted or top-dose-only effect, or another doubt; inactive = no such curve, though single readings can be large; an effect the other way counts as inactive or inconclusive.

COc1ccccc1C(C)NCC(=O)c1c(C)[nH]c2ccccc12 (stereo not given)	none (no result: GLP1R inv ag, HEK293 tox, GLP1R ag, D3 ag, DRD3 antagonist)
CCOc1ccc(NC(=O)CSC(N)=O)cc1	DRD3 antagonist -72
CN(Cc1cnccn1)Cc1ccccc1OCC(O)CN1CCc2ccccc2C1 (stereo not given)	GLP1R inv ag inconclusive, DRD3 antagonist -83.2 (no result: ClpP mod)
CSCCC(NS(=O)(=O)c1ccc2c(c1)oc(=O)n2C)C(=O)N1CCN(c2cccc(Cl)c2)CC1 (stereo not given)	none (no result: GLP1R ag, DRD3 antagonist)
COCCN1C(=O)COc2ccccc2C1C(=O)NC1CCCC1 (stereo not given)	none
CCn1c2c(c(=O)n3ncc(C(=O)Nc4cc(Cl)ccc4OC)c13)CN(Cc1ccc(OC)cc1)CC2	ClpP mod 32µM (no result: GLP1R ag, DRD3 antagonist)
Cc1nc(-c2ccccc2)sc1CCNC(=O)c1ccco1	none (no result: DRD3 antagonist)
O=C(NC1CCCCCCC1)c1cccc(Cl)c1	GLP1R inv ag inconclusive
Brc1ccccc1OCCCN1CCOCC1	DRD3 antagonist -51
COc1cc(Cl)ccc1OC1(C)CCN(Cc2ccc(-c3ccccn3)cc2)C1 (stereo not given)	GLP1R inv ag inconclusive, D3 ag 45, DRD3 antagonist inconclusive
Cc1cnc2c(c1SCC(=O)NCc1ccc(F)cc1)c(=O)n(C)c(=O)n2C	none (no result: GLP1R ag, DRD3 antagonist)
O=C1C=C(c2ccc(F)cc2OCc2ccccc2)C[C@@H](c2ccc(F)cc2)C1	GLP1R inv ag inconclusive, D3 ag 42
Cc1cccc(C)c1OCc1nc2c3cnn(-c4cccc(F)c4)c3ncn2n1	none (no result: GLP1R ag, DRD3 antagonist)
COc1ccc(-n2c(SCC(=O)NC3CCCCC3)nc3c([nH]c4ccccc43)c2=O)cc1	none (no result: DRD3 antagonist)
CCN(CC)C(=O)c1cc2c(=O)n3cccc(C)c3nc2n1C	ClpP mod 32µM
COCCCN1C(=O)C(CC(=O)NC2CCCCC2)CC(C(=O)N2CCCCCC2)=C1C (stereo not given)	none (no result: GLP1R inv ag, HEK293 tox, GLP1R ag, D3 ag, DRD3 antagonist)
Cc1ccc(C)c2sc(N3CCN(C(=O)C(C)(C)C)CC3)nc12	GLP1R inv ag inconclusive (no result: GLP1R ag, DRD3 antagonist)
O=C(CN1CCCCC1)Nc1cccc(Cl)c1	none
CC(C)C(NS(=O)(=O)c1cccs1)C(=O)NCCN1CCN(c2ccccc2)CC1 (stereo not given)	none
COc1ccc(CNC(=O)Cc2ccc(NC(=O)N3CCSc4ncccc43)cc2)cc1	none (no result: GLP1R ag, DRD3 antagonist)
Cc1ccc(OCCCCn2nnc3sc4c(c3c2=O)CCCC4)cc1	none (no result: GLP1R ag, DRD3 antagonist)
O=C1NC[C@@H](CCCCN2C[C@H](Cc3ccc(O)cc3)N(CCc3ccccc3)C(=O)C2=O)N(Cc2ccccc2)C1=O	none
Cc1ccc(C)c(C(=O)CCC(=O)NCc2ccc(Cl)cc2)c1	GLP1R inv ag 10µM
CCN1C(=O)[C@H]2[C@@H](c3ccc(-c4ccc(F)cc4)c(OC)c3)N[C@@](C)(C(=O)OC)[C@H]2C1=O	DRD3 antagonist -51
COc1ccc(C(CNC(=O)c2oc3ccc(C)cc3c2C)N2CCCCC2)cc1 (stereo not given)	GLP1R inv ag inconclusive, DRD3 antagonist -104
O=C(CSc1nc(=O)n(Cc2ccncc2)c2c1CCC2)Nc1cccc(F)c1	none (no result: GLP1R ag, DRD3 antagonist)
Cc1nn(-c2ccccc2)c(C)c1/C=N/n1c(-c2ccncc2)n[nH]c1=S	DRD3 antagonist -52 (no result: ClpP mod)
COc1cc2c(cc1NC(=S)Nc1cccc(C(F)(F)F)c1)oc1ccccc12	GLP1R inv ag inconclusive, ClpP mod 32µM
COC(=O)C(NS(=O)(=O)c1ccc(NC(C)=O)cc1)C(C)C (stereo not given)	DRD3 antagonist -74
CCOc1ccc(CN2C(=O)c3ccccc3Sc3ccc(C(=O)NC4CCC(C)CC4)cc32)cc1 (stereo not given)	none (no result: DRD3 antagonist)
Cc1ccc(-c2ocnc2C(=O)Nc2ccccc2NC(=O)c2ccccn2)cc1	GLP1R inv ag inconclusive, HEK293 tox 1.1µM
Cc1cccc(CS(=O)(=O)Cc2ccc(C(=O)NCc3cccs3)o2)c1	D3 ag 32.2 (no result: ClpP mod)
O=C(NCc1ccccc1)c1ccc2c(c1)N(Cc1ccccc1F)C(=O)c1ccccc1S2=O (stereo not given)	GLP1R inv ag inconclusive (no result: GLP1R ag, DRD3 antagonist)
COc1cccc(Cn2c(CNC(=O)Cc3cccc(C)c3)nc3cccnc32)c1	none (no result: GLP1R ag, DRD3 antagonist)
COCCCNc1nc2ccccc2nc1NS(=O)(=O)c1ccc(C)c(C)c1	none (no result: ClpP mod)
Cc1cc(=O)oc2cc(OCC(=O)NCc3ccncc3)ccc12	ClpP mod 22.4µM
O=C(c1cc(-c2ccncc2)nc2ccc(Cl)cc12)N1CCN(C(=O)C2CCCO2)CC1 (stereo not given)	none
CCc1nc(NCCC(C)C)c(C#N)c2c1CCCC2	ClpP mod 15.8µM
CCCc1cc(N2CCOCC2)n2nc(C)c(-c3ccccc3)c2n1	none
Cc1ccc(NC2=C(C(=O)c3ccccc3)N(C)S(=O)(=O)c3ccccc32)cc1	GLP1R inv ag inconclusive, DRD3 antagonist -59.9
COc1ccc(-n2nc([N+](=O)[O-])c(=NC3CCN(Cc4ccccc4)CC3)n2O)cc1	GLP1R inv ag inconclusive, HEK293 tox inconclusive, DRD3 antagonist -51 (no result: ClpP mod)
O=C1NC(=Nc2ccccc2)S/C1=C\c1cccn1-c1ccccc1	HEK293 tox inconclusive, DRD3 antagonist -70.2
S=c1[nH]nc(-c2cccc(Br)c2)o1	ClpP mod inconclusive
C=C1CCC2[C@](C)(CO)C(O)CC[C@]2(C)C1C/C=C1/C(=O)OCC1O (stereo not given in full)	none (no result: GLP1R inv ag, HEK293 tox, ClpP mod, D3 ag, DRD3 antagonist)
CN(C1=C(N2CCOCC2)C(=O)c2ccccc2C1=O)c1ccccc1	GLP1R inv ag 10µM, HEK293 tox inconclusive
CCn1nc(C)c(/C=N/NC(=O)c2ccoc2C)c1C	ClpP mod 16µM
CC(C)n1cc(/C=C2\NC(=O)N(c3cccc(Cl)c3)C2=O)c2ccccc21	GLP1R inv ag 4µM
CC(=O)NC(c1cc(Cl)c2cccnc2c1O)C(C)C (stereo not given)	none (no result: GLP1R inv ag, HEK293 tox, ClpP mod, D3 ag, DRD3 antagonist)
COC(=O)c1ccc(C2CC(=O)Nc3c2c(C)nn3-c2nc(C)cc(C)n2)cc1 (stereo not given)	none (no result: GLP1R ag, DRD3 antagonist)
O=C(CSc1cn(CC(=O)N2CCOCC2)c2ccccc12)Nc1ccccc1F	none (no result: GLP1R ag, DRD3 antagonist)
CC1(C)CC(=O)C2=C(C1)Nc1ccccc1NC2c1ccccc1F (stereo not given)	none
COc1c(Br)cc2c(C)c(C(=O)O)oc2c1Br	D3 ag 32.7
O=C(CCC(=O)Nc1ccc(F)cc1)N/N=C/c1ccccc1O	GLP1R inv ag inconclusive (no result: ClpP mod)
COC(=O)c1ccccc1NC(=O)N1CCc2c(sc3c2CCCC3)C1c1ccc(F)cc1 (stereo not given)	none (no result: GLP1R ag, DRD3 antagonist)
CCc1ccc(S(=O)(=O)NCc2ccc(C(=O)NCCN(Cc3ccccc3)C(C)C)cc2)cc1	GLP1R inv ag inconclusive, DRD3 antagonist -91
C=CCn1c(SCC(=O)N(CC)C2CCS(=O)(=O)C2)nnc1-c1ccccc1 (stereo not given)	none

From PubChem
